Compound activity deposited in PubChem by several laboratories.
Only some compounds are listed: those with a hit (about 27% of all), similar ones and a draw of the others.
CYP2C9 inh = human CYP2C9 inhibition; P11712; CYP2C9 Supersomes, luciferin-H conversion, luminescence; inhibition, % at 5 µM; actives 20% (n = 96,000); AID 777;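 active = blocking of liver enzyme CYP2C9 beyond about 50% at 5 µM, limit read from the data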
CYP2C19 act = cytochrome P450 2C19 (human) activation; activation factor at 5 µM; recombinant CYP2C19, luciferin-H EGE luminescence; active compounds read high; 0 = fully inhibited enzyme, 1 = untreated enzyme; 96,000 tested, under 10 active;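 active = activation factor of at least 2 at 5 µM in the primary screen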;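 note: 0 = wells with 2.5 mM tranylcypromine and 1 = vehicle-only wells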
CYP2C19 inhib = inhibitors of human CYP2C19; CYP2C19 Supersomes, luciferin-H EGE luminescence, 30 min; P33261; inhibition, % at 5 µM; AID 778; actives 21% (n = 96,000);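 active = CYP2C19 inhibition above a set limit at 5 µM in the primary screen, cut at about 50% in these data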;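 note: plate controls were negative control wells for no effect and 2.5 mM tranylcypromine positive control for full effect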
CYP2C9 activ = CYP2C9 (human) activation | P11712 | recombinant CYP2C9, luciferin-H conversion, luminescence; active compounds read high; factor 1 = untreated enzyme, 0 = blocked | activation factor at 5 µM | actives 1.4% (n = 96,000) | AID 1024;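 active = activation factor of 2 or more for CYP2C9 at a 5 µM dose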;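 note: 0 = sulfaphenazole-blocked wells and 1 = vehicle-only wells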
sEH act = activators of human soluble epoxide hydrolase | P34913 | purified human sEH enzymatic activity, activator screen | activation, % at 2 µM | actives 0.04% (n = 91,000) | AID 717; in the data active = activation above about 37%
Target sequence (P34913 whole entry, looked up): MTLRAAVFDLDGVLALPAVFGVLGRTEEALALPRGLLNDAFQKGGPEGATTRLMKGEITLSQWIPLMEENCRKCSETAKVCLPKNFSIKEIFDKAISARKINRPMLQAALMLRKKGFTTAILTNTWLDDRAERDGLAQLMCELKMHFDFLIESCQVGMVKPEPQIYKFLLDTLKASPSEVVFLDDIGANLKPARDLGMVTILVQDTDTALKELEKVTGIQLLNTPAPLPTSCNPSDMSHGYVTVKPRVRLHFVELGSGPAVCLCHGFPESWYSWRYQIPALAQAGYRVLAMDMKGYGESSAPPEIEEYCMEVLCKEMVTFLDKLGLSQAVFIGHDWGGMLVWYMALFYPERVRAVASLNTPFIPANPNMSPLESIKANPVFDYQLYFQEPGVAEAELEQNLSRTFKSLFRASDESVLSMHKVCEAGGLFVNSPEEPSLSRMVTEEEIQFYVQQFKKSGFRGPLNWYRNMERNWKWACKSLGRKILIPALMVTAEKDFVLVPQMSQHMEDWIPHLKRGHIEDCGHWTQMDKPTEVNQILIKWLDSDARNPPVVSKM
sEH inh = soluble epoxide hydrolase (human) inhibition | inhibition, % at 2 µM | recombinant human sEH enzymatic activity assay | actives 0.34% (n = 91,000) | P34913; in the data active = inhibition above about 80%
Active calls of the source: *; . = not tested or not shown.

SMILES	CYP2C9 inh	CYP2C19 act	CYP2C19 inhib	CYP2C9 activ	sEH act	sEH inh
CCC1CCCCN1CCCn1c(=S)[nH]c2ccccc2c1=O (configuration not stated)	10	0.9	6	0.9	-10	12
CCCn1c(SCC(=O)c2cc(C)ccc2C)n[nH]c1=O	13	0.9	10	0.9	-8	7
CCOC(=O)c1cnc2c(C)c(-c3ccccc3)[nH]n2c1=O	22	1.1	-10	0.8	-3	5
COCCNC(=O)Nc1ccc2nc(C)sc2c1	.	.	.	.	13	-12
COc1ccc(C2C(C(C)=O)=C(C)N=c3s/c(=C\c4ccco4)c(=O)n32)c(OC)c1 (configuration not stated)	78*	0.5	53*	0.2	-9	9
Nn1c(SCc2ccccc2)nnc1-c1ccco1	-11	0.9	13	1.1	7	-5
O=C(Cn1cccc1)Nc1ccc(OC(F)(F)F)cc1	18	0.5	51*	0.8	-13	11
O=C(c1ccc2ccccc2c1)N1CCN(c2ccc([N+](=O)[O-])c(N3CCOCC3)c2)CC1	65*	0.5	46	0.3	-3	2
CCOC(=O)c1cccc(NC(=O)Cn2c(CC(=O)N3CCCC3)nc3ccccc32)c1	88*	0.8	17	0.1	-23	22
C=CCn1c(SCc2c(C)noc2C)nc2sc3c(c2c1=O)CCCC3	78*	0.8	22	0.2	-6	6
OC(Cn1cncn1)(c1ccccc1)c1ccccc1	76*	0.5	51*	0.2	8	-6
O/N=C\c1cccn1-c1ccc(Br)cc1	26	0.3	68*	0.7	0	0
O=C(CNC(=O)C1CCCCC1)NC1=NCCS1	10	0.8	15	0.9	-5	4
CCOC(=O)C(C)Sc1nnc(CNC(=O)c2ccc(OC)cc2)n1C1CCCCC1 (configuration not stated)	21	0.4	62*	0.8	-14	14
Cc1ccc(C2=CSC3=NCCN23)c(C)c1	2	0.4	56*	1	-5	5
CCC(C)(C)NC(=O)CN(C(=O)CNS(=O)(=O)c1ccc(C)cc1)c1ccc2c(c1)OCCO2	54*	0.7	29	0.5	.	.
O=C(c1ccco1)N1CCN(C(c2ccc(F)cc2)c2nnnn2Cc2cccs2)CC1 (configuration not stated)	30	0.8	23	0.7	-9	11
O=C(Cn1ncc2c1-c1ccccc1OC2)Nc1ccc(S(=O)(=O)N2CCCCC2)cc1	68*	0.8	17	0.3	-42	44
N#CCSc1nnc(C2CCCCC2)n1-c1ccccc1	0	1	1	1	6	-8
CS(=O)(=O)N(CCc1ccccc1)CC(=O)NCc1ccc2c(c1)OCO2	31	0.7	31	0.7	5	-11
CCc1cccc(OCCCN2C(=O)NC(C)(C)C2=O)c1	60*	0.1	92*	0.4	3	-1
CSc1nc(C)c(CCOC(=O)c2cccc(Cl)c2)c(=O)[nH]1	23	1	3	0.8	21	-19
CCOCCSc1nnc2nc(C)cc(C)n12	-16	1.1	-6	1.2	4	-1
O=C(COC(=O)c1ccc(N2CCCC2=O)cc1)NCc1ccco1	14	1	-3	0.9	.	.
CN(C)N=Nc1ccc(S(=O)(=O)N2CCSC2C(=O)O)cc1 (configuration not stated)	.	.	.	.	-4	6
SMILES	CYP2C9 inh	CYP2C19 act	CYP2C19 inhib	CYP2C9 activ	sEH act	sEH inh
CN(C)/C=N/c1ncc(C(=O)c2ccc3ccccc3c2)s1	-128	0.5	53*	2.3*	48*	-49
CCOc1ccc(-c2nnn(CC(=O)NCc3ccc4c(c3)OCO4)n2)cc1	.	.	.	.	5	-2
CCOC(=O)c1c(NC(=O)CSc2nnc(-c3cccnc3)o2)sc(C(C)=O)c1C	65*	0.9	14	0.3	.	.
Cc1ccsc1/C=C/c1ccc2ccccc2n1	4	1	3	1	23	-18
Cc1cc2nc(-c3cccc(NC(=O)c4ccc(Br)o4)c3C)oc2cc1C	50*	0.8	19	0.5	-22	22
CC(=O)N1CCN=C1SCc1ccccc1Cl	-162	0.6	41	2.6*	12	-14
CCOc1ccc(NC(=O)c2ccco2)cc1	5	0.8	22	0.9	10	-10
COc1cccc(C2=NOC(C(=O)NCCN3CCOCC3)C2)c1 (configuration not stated)	3	1.1	-6	1	-4	3
Cc1nn(C)cc1CNC(=O)c1cccc(Cl)c1	46	0.8	17	0.5	-10	13
COc1ccc(OCC(=O)Nc2cccc3cccnc23)cc1	-40	0	97*	1.4	.	.
COc1ccccc1N(CC(=O)Nc1ccccc1C(=O)NCC(C)C)S(C)(=O)=O	77*	0.5	47	0.2	-11	13
CC(CCc1ccc(O)cc1)N(C)CCc1ccccc1 (configuration not stated)	-21	0.9	8	1.2	.	.
COc1cc(NS(C)(=O)=O)c(OC)cc1NC(=O)c1ccccc1	-145	1.1	-9	2.5*	0	2
CCOc1ccc(C(C)(C)C)cc1S(=O)(=O)N1CCOCC1	50*	0.3	68*	0.5	-4	5
CCn1c(SCC(=O)c2cc(OC)ccc2OC)nnc1C1CC1	-3	0.1	94*	1	2	-2
O=c1c2ccccc2nc(-c2cccc(Cl)c2)n1O	45	1.1	-5	0.6	-7	6
CCn1cc(SCC(=O)N2CCc3ccccc32)c2ccccc21	60*	0.4	61*	0.4	1	1
CC1CC(Nc2ccccc2)c2ccccc2N1C(=O)c1cccnc1 (configuration not stated)	.	.	.	.	18	-14
O=C(Nc1ccc2nc(-c3ccc(Br)o3)[nH]c2c1)c1ccco1	40	0.8	25	0.6	-2	-1
COc1ccc(Cc2nc3ccc(S(N)(=O)=O)cc3[nH]2)cc1OC	29	0.8	16	0.7	2	-4
Cc1c(Cl)cccc1NC(=O)Cn1cccc1	-1	0.8	25	1	-8	8
CCOC(=O)CNC(=O)c1cn(CC(C)C)c(=O)c2cc(OC)c(OC)cc12	.	.	.	.	-8	6
O=C(Nc1nccs1)c1ccc(Cl)c(S(=O)(=O)N2CCOCC2)c1	25	0.8	18	0.7	-18	18
COc1cccc(NC(=O)CCS(=O)(=O)c2cccs2)c1	58*	0.4	60*	0.4	.	.
COc1cc(NS(=O)(=O)c2ccc3c(c2)oc(=O)n3C)cc(OC)c1OC	71*	0.5	46	0.3	.	.
CCOC(=O)CCCCC(=O)NC(CO)C(=O)NC (configuration not stated)	-20	1.2	-16	1.2	-9	10
